Results on eleven compounds are retold here after ChEMBL document CHEMBL3988442, “University of Dundee, Small-Polar-MMV Screening Library” (2021).

Common to all, as to design: scale not given: direction of the effect not stated beside the values
In assay [1] the target is Protein translocase subunit SecA (Escherichia coli (strain K12)) (UniProt P10408). In words: Assay to Identify E. coli SecA ATPase Inhibitors. In kind it is functional. The conditions noted are these: 30 µM.
The target in assay [2] is T1, Ubiquitin-activating enzyme e1, putative (Leishmania donovani (strain BPK282A1)) (UniProt E9BSI1).
T1 sequence (whole entry): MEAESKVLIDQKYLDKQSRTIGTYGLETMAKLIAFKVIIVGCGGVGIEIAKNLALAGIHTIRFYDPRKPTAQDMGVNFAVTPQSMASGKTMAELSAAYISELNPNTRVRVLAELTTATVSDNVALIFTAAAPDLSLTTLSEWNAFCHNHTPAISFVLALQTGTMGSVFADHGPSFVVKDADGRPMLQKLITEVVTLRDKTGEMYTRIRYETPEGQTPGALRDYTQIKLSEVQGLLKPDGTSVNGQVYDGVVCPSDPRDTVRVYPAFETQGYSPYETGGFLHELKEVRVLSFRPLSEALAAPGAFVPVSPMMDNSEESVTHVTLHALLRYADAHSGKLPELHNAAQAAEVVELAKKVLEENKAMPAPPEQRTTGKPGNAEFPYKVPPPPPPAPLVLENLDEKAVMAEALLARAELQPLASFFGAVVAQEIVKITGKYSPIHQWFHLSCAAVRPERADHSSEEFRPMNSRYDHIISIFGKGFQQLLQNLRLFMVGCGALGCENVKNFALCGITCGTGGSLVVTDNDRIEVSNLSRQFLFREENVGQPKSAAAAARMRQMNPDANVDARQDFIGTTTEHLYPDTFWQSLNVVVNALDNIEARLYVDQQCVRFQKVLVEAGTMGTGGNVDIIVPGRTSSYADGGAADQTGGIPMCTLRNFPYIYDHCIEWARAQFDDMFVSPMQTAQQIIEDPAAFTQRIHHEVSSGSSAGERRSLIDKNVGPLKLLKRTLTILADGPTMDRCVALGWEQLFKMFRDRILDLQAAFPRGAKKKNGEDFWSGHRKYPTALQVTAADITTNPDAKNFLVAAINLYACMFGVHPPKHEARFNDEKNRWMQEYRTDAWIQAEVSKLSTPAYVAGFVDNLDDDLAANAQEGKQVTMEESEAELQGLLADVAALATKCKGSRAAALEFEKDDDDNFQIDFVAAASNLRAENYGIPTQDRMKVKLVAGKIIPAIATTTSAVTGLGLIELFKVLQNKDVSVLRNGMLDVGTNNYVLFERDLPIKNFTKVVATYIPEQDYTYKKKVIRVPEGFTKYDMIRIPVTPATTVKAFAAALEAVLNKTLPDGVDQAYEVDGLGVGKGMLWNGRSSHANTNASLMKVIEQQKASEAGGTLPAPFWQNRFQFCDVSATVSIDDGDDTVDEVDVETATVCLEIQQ
In words: Leishmania donovani Ubiquitin Activating Enzyme (LdE1). Type of assay: functional. The following applies: 30 µM.

Assay [3] addresses AMP-activated protein kinase, AMPK (Homo sapiens) (UniProt P54646+O43741+P54619+Q9UGJ0+Q9Y478+Q13131+Q9UGI9). Nature of the assay: AMP-dependent Kinase enzyme assay. An in vitro enzyme assay that detects ADP turnover that is directly proportional to AMPK activity. This uses naive AMPK that is activated during the assay with MK-8722. Type of assay: functional. The following applies: 30 µM.

The target of assay [4] is Sialic acid-binding Ig-like lectin 9 (Homo sapiens) (UniProt Q9Y336). Nature of the assay: Hs-Siglec9 ALPHAscreen SOP 20170721. The conditions noted are these: 10 µM. Background: In Alpha technology, singlet oxygen from a donor bead excites a nearby acceptor bead.
Chain of Sialic acid-binding Ig-like lectin 9 (Homo sapiens) (Q9Y336 whole entry): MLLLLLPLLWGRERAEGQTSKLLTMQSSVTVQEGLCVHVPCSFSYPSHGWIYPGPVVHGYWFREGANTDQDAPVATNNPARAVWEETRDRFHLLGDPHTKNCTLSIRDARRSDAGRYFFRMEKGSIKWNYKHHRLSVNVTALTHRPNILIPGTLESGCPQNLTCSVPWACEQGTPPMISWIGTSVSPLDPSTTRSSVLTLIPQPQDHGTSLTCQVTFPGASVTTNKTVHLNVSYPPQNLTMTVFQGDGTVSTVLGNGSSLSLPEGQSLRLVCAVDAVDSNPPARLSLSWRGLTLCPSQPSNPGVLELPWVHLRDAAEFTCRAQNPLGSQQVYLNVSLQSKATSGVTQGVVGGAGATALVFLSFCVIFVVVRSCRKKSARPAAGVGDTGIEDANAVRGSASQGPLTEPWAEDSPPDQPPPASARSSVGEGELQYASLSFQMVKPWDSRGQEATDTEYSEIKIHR
For a further assay, the system named is Trypanosoma cruzi. Nature of the assay: Trypanosoma cruzi phosphomannomutase and mannose-1-phosphate guanylyltransferase assay. Type of assay: functional. The following applies: 10 µM.
In assay [5] the target is T2, Arginase-2, mitochondrial (Homo sapiens) (UniProt P78540).
T2 sequence (whole entry): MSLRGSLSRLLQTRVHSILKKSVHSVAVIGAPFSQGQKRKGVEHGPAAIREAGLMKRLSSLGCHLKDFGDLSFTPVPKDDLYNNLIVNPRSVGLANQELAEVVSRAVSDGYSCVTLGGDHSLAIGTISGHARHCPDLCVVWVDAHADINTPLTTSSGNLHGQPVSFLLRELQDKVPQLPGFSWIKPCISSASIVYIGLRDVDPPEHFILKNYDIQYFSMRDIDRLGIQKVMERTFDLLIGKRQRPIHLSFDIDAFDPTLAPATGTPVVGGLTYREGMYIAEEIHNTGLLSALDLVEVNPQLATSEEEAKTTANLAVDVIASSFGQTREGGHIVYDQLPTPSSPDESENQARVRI
In words: in vitro enzyme assay to detect the production of urea directly proportional to the activity of Arginase II. Further: in the data most compounds retested in dose-response had high values. Type of assay: functional. The conditions noted are these: 33.3 µM.

Assay [6] addresses T3, Proteasome subunit beta (Trypanosoma cruzi) (UniProt O96673).
T3 sequence (whole entry): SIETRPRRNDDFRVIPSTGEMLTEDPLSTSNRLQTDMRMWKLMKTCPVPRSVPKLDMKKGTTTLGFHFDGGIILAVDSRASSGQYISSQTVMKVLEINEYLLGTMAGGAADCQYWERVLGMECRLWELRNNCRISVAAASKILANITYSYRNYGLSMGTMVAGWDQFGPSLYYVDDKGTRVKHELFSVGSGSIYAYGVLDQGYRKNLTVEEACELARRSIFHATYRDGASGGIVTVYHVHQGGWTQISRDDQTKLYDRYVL
Nature of the assay: Trypanosoma cruzi proteasome chymotrypsin-like activity (TcProtChymo) assay. Further: in the data most compounds retested in dose-response had high values. In kind it is functional. The conditions noted are these: 9.37 µM.

For another assay, the species on record is Homo sapiens. In words: To identify inhibition of the IFN signalling (Jak-Stat) pathway via expression of an eGFP reporter gene under the control of an IFN-stimulated response element (ISRE) containing MxA promoter. Type of assay: functional. The following applies: 30 µM.
Assay [7] deals with T4, Tyrosyl-tRNA synthetase, putative (Trypanosoma cruzi (strain CL Brener)) (UniProt Q4DSP6).
T4 sequence (whole entry): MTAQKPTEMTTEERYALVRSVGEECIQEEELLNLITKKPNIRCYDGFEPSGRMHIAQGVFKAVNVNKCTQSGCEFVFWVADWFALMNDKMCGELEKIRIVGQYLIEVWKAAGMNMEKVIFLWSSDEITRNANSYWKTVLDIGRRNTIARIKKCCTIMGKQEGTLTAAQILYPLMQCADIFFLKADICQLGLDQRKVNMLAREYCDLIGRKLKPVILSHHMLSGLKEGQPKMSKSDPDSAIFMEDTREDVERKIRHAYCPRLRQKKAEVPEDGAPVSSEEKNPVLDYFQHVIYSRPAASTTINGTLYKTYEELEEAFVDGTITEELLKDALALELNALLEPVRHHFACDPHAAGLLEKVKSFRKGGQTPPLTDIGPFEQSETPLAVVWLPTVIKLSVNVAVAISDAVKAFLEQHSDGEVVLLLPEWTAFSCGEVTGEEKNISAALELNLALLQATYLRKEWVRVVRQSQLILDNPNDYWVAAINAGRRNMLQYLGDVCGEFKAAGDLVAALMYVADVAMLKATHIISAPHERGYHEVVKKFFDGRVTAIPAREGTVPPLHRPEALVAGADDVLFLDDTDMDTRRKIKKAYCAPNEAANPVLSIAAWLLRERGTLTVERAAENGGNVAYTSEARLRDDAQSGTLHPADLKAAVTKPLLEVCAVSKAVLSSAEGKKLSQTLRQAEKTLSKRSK
Nature of the assay: Trypanosoma cruzi tyrosyl tRNA synthetase (TcYRS) _High Tyrosine SOP. Further: in the data most compounds retested in dose-response had high values. In kind it is functional. The following applies: 30 µM.

Assay [8] has as its target T4, Tyrosyl-tRNA synthetase, putative (Trypanosoma cruzi (strain CL Brener)). In words: Trypanosoma cruzi tyrosyl tRNA synthetase (TcYRS) SOP. Type of assay: functional. The conditions noted are these: 30 µM.
Assay [9] deals with Chromo domain-containing protein 1 (Saccharomyces cerevisiae (strain ATCC 204508 / S288c) (Baker's yeast)) (UniProt P32657). Nature of the assay: ScCHD-1 Enzyme Inhibition Assay. Further: in the data most compounds retested in dose-response had high values. The conditions noted are these: 30 µM. Type of assay: functional.
Chain of Chromo domain-containing protein 1 (Saccharomyces cerevisiae (strain ATCC 204508 / S288c) (Baker's yeast)) (P32657 whole entry, the tested form may be a part): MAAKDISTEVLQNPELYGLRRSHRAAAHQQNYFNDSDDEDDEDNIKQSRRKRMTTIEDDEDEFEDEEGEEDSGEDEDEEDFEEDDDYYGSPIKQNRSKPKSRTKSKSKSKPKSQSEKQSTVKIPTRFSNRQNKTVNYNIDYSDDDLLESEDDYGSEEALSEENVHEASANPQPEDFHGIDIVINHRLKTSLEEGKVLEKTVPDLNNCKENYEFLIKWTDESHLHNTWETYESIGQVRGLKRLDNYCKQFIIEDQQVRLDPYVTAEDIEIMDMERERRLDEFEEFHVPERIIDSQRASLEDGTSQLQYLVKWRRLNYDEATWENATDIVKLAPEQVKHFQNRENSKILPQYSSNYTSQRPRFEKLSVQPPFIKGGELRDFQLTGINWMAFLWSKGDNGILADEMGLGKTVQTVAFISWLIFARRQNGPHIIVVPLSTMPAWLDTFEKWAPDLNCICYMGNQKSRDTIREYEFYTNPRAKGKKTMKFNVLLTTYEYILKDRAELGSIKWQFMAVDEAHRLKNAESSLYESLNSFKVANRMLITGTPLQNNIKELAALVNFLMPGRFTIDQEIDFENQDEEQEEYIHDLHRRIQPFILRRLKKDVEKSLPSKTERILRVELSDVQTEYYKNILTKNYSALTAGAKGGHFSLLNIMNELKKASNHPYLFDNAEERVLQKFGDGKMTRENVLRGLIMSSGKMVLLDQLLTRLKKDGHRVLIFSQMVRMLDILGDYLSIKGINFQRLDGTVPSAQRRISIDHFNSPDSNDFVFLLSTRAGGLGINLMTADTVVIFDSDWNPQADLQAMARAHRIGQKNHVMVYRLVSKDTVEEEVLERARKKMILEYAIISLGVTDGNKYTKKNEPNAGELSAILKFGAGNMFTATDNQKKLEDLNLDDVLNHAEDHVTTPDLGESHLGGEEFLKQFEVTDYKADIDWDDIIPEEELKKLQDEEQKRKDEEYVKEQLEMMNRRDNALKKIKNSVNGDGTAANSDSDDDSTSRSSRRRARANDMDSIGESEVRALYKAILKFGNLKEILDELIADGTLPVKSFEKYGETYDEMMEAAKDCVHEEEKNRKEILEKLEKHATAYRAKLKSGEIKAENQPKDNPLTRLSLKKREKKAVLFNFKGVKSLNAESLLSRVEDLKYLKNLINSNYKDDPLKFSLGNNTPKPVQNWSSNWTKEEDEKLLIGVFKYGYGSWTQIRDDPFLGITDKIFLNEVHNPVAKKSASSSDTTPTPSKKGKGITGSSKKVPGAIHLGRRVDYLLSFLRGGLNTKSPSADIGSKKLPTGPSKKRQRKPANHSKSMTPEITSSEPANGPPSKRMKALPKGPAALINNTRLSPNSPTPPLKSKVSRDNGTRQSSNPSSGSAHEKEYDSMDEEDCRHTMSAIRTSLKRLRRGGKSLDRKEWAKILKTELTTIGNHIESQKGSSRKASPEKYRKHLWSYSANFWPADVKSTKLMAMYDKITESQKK

For some of these results: Results with a measured potency or affinity are listed apart.

Chain of Protein translocase subunit SecA (Escherichia coli (strain K12)) (P10408 whole entry): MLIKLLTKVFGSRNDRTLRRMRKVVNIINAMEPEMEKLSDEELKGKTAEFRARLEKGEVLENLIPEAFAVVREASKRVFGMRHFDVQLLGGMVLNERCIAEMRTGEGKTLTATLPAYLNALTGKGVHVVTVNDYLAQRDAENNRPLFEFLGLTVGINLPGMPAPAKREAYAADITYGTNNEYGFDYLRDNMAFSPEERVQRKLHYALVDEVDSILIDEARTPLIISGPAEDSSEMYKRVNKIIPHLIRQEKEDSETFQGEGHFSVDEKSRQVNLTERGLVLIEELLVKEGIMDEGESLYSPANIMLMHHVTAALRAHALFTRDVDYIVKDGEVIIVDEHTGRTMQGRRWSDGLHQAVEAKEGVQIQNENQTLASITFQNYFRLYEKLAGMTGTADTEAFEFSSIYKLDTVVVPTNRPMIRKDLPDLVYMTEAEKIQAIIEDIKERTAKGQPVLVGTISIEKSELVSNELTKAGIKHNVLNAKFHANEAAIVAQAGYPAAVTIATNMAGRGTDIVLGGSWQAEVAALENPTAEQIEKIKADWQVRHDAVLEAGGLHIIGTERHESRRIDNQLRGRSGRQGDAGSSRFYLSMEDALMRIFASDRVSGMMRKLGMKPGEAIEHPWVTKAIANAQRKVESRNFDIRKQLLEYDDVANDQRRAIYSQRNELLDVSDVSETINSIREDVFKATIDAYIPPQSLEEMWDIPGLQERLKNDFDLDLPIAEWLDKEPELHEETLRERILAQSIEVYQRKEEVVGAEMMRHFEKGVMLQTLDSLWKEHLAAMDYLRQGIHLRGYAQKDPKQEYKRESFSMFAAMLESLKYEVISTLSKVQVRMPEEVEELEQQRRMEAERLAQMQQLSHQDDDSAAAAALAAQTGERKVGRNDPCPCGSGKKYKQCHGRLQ

Take `Cc1n[nH]c(C)c1C1COCCN1C(=O)Cc1cccc(F)c1` (stereo unspecified): the Percent Effect in assay [1] is 1.02%; in assay [2] it was -2.74%; in assay [3] it was 2.69%; in assay [4], 0.561%; with Trypanosoma cruzi, -6.46%; in assay [5], 2.73%. Besides, the Percent Effect in assay [6] is 2.13%; in the assay listed under Homo sapiens it was -1.33%; in [7] it was -1.07%; in [8], -2.5%; in assay [9] it was -1.14%.
For `O=c1ccc(-c2ccccc2F)nn1CCN1CCCS1(=O)=O`, the Percent Effect in assay [1] was -6.51%; in assay [2] it was 13.5%; in [3], -4.96%; in [4], 22.3%; in the assay with Trypanosoma cruzi, 6.16%; in assay [5] it was 3.72%. For the same compound, the Percent Effect in assay [6] is 1.29%; in the assay filed under Homo sapiens, -2.29%; in assay [7] it was 1.07%; in assay [8] it was 8.64%; in assay [9], -10.9%.
In the case of `CC(C#N)CSc1ccccc1NCC(=O)NCc1ccccc1` (stereo unspecified), the Percent Effect in assay [1] was -3.57%; in assay [2], -8.22%; in assay [3], 11.4%; in assay [4], 8.76%; with Trypanosoma cruzi it was 5.49%; in assay [5], 14.1%. The Percent Effect in assay [6] was 11.7%; in the assay filed under Homo sapiens, 19.4%; in assay [7], -2.15%; in assay [8], -5%; in assay [9] it was -1.42%.
`Cc1cnn(CC2CCCN2Cc2nnsc2Cl)c1` (stereo unspecified): the Percent Effect in assay [1] is -4.93%; in [2], 0%; in assay [3], -0.946%; in [4], -0.665%; with Trypanosoma cruzi, -3.68%; in assay [5] it was -2.66%. The Percent Effect in assay [6] was 0.573%; in the assay filed under Homo sapiens, 28.5%; in [7], 2.46%; in [8], -3.8%; in assay [9], 3.6%.
Consider `CC(C)Cc1noc(CN2CCN(c3nccs3)CC2)n1`, for which the Percent Effect is -8.59% in assay [1]; 10.4% in [2]; 5.21% in assay [3]; 0.0825% in assay [4]; -5.99% in the assay with Trypanosoma cruzi; -2.13% in [5]. Besides, the Percent Effect is 6.25% in assay [6]; 33.3% in the assay filed under Homo sapiens; 0.971% in assay [7]; 7.32% in assay [8]; -3.68% in assay [9].
Consider `COc1cc(CN2CC[C@@]3(CCCO3)[C@@H](O)C2)ccc1F`, for which the Percent Effect is -3.6% in assay [1]; 14.9% in [2]; 6.46% in [3]; -2.68% in [4]; 2.96% in the assay with Trypanosoma cruzi; 0.696% in [5]. The Percent Effect in assay [6] was 3.74%; in the assay filed under Homo sapiens, -18.1%; in [7], 6.45%; in [8], 16.9%; in assay [9], -12.2%.
As to `CCN1CC2(CC1=O)CN(C(=O)c1ccco1)CCN(C(=O)N(C)C)C2` (stereo unspecified), the Percent Effect was -0.623% in assay [1]; 5.48% in assay [2]; -1.36% in [3]; 5.48% in assay [4]; -2.18% in the assay on Trypanosoma cruzi; -8.78% in [5]. Also, the Percent Effect in assay [6] was 12.6%; in the assay listed under Homo sapiens it was 6.21%; in assay [7], 6.25%; in [8] it was 1.24%; in [9], -1.51%.
On to `CN(C(=O)C1CCCCC1)[C@@H]1CCC[C@@H](N2CCOCC2)[C@@H]1O`, for which the Percent Effect in assay [1] is -3.72%; in assay [2], 4.05%; in assay [3] it was 0.0373%; in assay [4] it was 6.37%; in the assay with Trypanosoma cruzi, 1.78%; in assay [5] it was -2.09%. Further, the Percent Effect in assay [6] is 6.86%; in the assay listed under Homo sapiens it was 8.21%; in assay [7] it was 1.07%; in [8], 3.9%; in assay [9], 74.8%.
Take `Cc1occc1C(=O)N1CCC[C@]2(C[C@@H](OCc3ccncc3)CO2)C1`: the Percent Effect in [1] is 0.103%; in assay [2] it was 10.7%; in assay [3], 1.3%; in assay [4], 1.1%; in the assay on Trypanosoma cruzi, -1.16%; in assay [5], -23.5%. The Percent Effect was 16.4% in assay [6]; -0.395% in the assay filed under Homo sapiens; 7.29% in assay [7]; 22.5% in assay [8]; -5.63% in [9].
For the compound `CCn1cnnc1CNC(=O)NC(C)c1cccs1` (stereo unspecified), the Percent Effect in assay [1] is -1.87%; in assay [2] it was 23.4%; in [3] it was -0.473%; in assay [4] it was 11.3%; with Trypanosoma cruzi, 1.5%; in [5] it was -5.69%. For the same compound, the Percent Effect in assay [6] is 3.38%; in the assay listed under Homo sapiens, 10.1%; in [7], 4.85%; in assay [8], 21.9%; in assay [9], -8.5%.
Turning to `c1cn(Cc2nnc(C3CCN(c4nccs4)CC3)n2C2CC2)cn1`, the Percent Effect is -3.22% in [1]; 16% in assay [2]; 0.541% in assay [3]; 19.9% in [4]; 4.77% in the assay with Trypanosoma cruzi; 13% in assay [5]. The Percent Effect in [6] was found to be 9.59%; in the assay listed under Homo sapiens, 7.24%; in assay [7] it was 7.1%; in assay [8], 8.64%; in assay [9] it was 90.7%.
